HepG2 tox: HepG2 cytotoxicity, counter-screen for TGF-b inhibitors; HepG2 CAGA-GFP viability, ATP luminescence, 18 h; Potency, µM (highest dose often 46.1 µM), for the others: at the highest dose activity change, negative = cytotoxicity, usual class: cytotoxic; 0.76% of 410,000 active; also: potency is read from the fitted curve at half-maximal effect
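CellTiter-Glo luminescence gave cytotoxicity after 18 hours at 37 degrees C. The cells were HepG2 CAGA-GFP in 1% FBS DMEM, stimulated with 500 pg/mL TGF-beta after compound addition. %Activity was normalised to no-cell wells (complete cell-killing) and DMSO (no toxicity), and curves were fitted and classified.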
DT40 TDP1 no CPT: qHTS for Inhibitors of human tyrosyl-DNA phosphodiesterase 1 (TDP1): qHTS in cells in absence of CPT | Potency, µM (highest dose often 46.2 µM), inactives show top-dose activity change, negative = growth inhibition, usual class: inhibitors | AID 686978, 2013 | 15% of 420,000 active | DT40 Tdp1-/- hTDP1 cells, no CPT, ATP luminescence, 48 h; also: potency is read from the fitted curve at half-maximal effect; % is scaled to controls: 0 for no effect and ±100 for the full control effect; nearly all actives have a fitted effect of over 55% in size
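Growth of hTDP1-complemented DT40 Tdp1-knockout cells is measured by ATP luminescence after at least 48 hr compound exposure at 37 °C, with DMSO substituting for the 20 nM CPT used in the parallel screen.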
IL-1B inflam inh: inflammasome signaling inhibition, IL-1 beta readout; THP-1 LPS/ATP IL-1B secretion, AlphaLISA, 16 h; stronger effect = lower value; activity change, % at 57.5 µM; 4.7% of 360,000 active; in the data active = activity change below about -50%; inconclusive = mostly about -30% to -49%; also: % is scaled to controls: 0 for no effect and ±100 for the full control effect
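Secreted IL-1B measured by AlphaLISA bead assay after 16 h compound exposure of THP-1 cells; compounds (final up to 57.5 uM) added 1 h before LPS (250 ng/mL) and ATP (1.25 mM) stimulation; lower signal means less secretion.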
TGFb inhibitor: blocks TGF-b signaling; HepG2 CAGA-GFP TGF-b/SMAD3 reporter, GFP fluorescence, 18 h; TGF-beta stimulated, 500 pg/mL final; 1.2% of 410,000 active; Potency, µM (titrated, usually from 46.1 µM), inactives show at the highest dose activity, negative = inhibition, actives largely listed as inhibitors; also: potency is read from the fitted curve at half-maximal effect; % is scaled to controls: 0 for no effect and ±100 for the full control effect; nearly all actives have a fitted effect of over 65% in size
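TGF-beta reporter screen: HEPG2 CAGA-GFP, 1% FBS, 500 pg/mL TGF-beta final, 18 h; per-cell GFP summed per well; curves fitted and categorized by class.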
DT40 TDP1 CPT: growth inhibition of DT40 Tdp1-/-;hTDP1 cells with camptothecin (screen for TDP1 inhibitors); chicken DT40 Tdp1-/-;hTDP1 cells + 20 nM CPT, ATP luminescence, 48 h; Potency, µM (highest dose often 46.2 µM), for inactives: at the top dose activity change, negative = growth inhibition, hits mostly inhibitors; 12% of 420,000 active; AID 686979; also: potency is read from the fitted curve at half-maximal effect; % is scaled to controls: 0 for no effect and ±100 for the full control effect; nearly all actives have a fitted effect of over 55% in size
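Cell growth measured by CellTiter-Glo luminescence after a minimum 48 h, 37 C compound exposure with 20 nM CPT in Tdp1-knockout DT40 cells stably expressing hTDP1, seeded 400/well; qHTS titration format.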
TDP1 block: TDP1 (human) enzyme inhibition. Q9NUW8. recombinant TDP1, AlphaScreen DNA substrate cleavage. Potency, µM (titrated, usually from 130 µM), without a hit: top-dose activity change, negative = inhibition, actives largely listed as inhibitors. 0.28% of 350,000 active; also: potency is read from the fitted curve at half-maximal effect; % is scaled to controls: 0 for no effect and ±100 for the full control effect; nearly all actives have a fitted effect of over 40% in size
Target sequence (Q9NUW8 whole entry, looked up): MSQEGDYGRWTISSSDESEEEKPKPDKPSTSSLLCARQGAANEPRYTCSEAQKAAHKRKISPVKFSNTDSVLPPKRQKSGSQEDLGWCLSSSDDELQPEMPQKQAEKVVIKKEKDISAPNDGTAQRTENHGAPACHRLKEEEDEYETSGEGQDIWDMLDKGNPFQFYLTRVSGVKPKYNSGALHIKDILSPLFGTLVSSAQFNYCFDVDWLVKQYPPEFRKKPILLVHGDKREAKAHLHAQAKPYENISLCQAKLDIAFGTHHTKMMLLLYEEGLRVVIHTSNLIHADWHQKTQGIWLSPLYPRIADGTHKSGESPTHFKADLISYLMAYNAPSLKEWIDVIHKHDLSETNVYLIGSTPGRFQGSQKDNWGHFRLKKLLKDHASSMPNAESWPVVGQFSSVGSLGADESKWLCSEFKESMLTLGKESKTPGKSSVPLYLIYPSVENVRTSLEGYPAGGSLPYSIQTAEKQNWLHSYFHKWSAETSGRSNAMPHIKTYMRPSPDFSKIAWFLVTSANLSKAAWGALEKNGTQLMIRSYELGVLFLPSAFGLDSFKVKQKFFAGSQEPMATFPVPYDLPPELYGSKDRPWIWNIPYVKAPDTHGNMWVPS
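Steps: enzyme plus compound, 15 min RT; add biotin/phosphotyrosine-FITC oligonucleotide (15 nM final), react 5 min; add donor/acceptor beads (10 ug/ml final), 10 min; read AlphaScreen. Tdp1 at 1 nM final.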
* marks the source's active call; other numbers are inactive results; ? = inconclusive; . = no result shown; ! = not active in a repeat. Rows were chosen to be rich in hits. Some 19% of all compounds tested hit in one or more screens of this group. Unless noted, calls follow the shape of the dose curve; as a rule, active = well fitted curve in the direction sought with a large enough effect; inconclusive = small, poorly fitted or top-dose-only effect, or another doubt; inactive = no such curve, though single readings can be large; an effect the other way counts as inactive or inconclusive.

SMILES	HepG2 tox	DT40 TDP1 no CPT	IL-1B inflam inh	TGFb inhibitor	DT40 TDP1 CPT	TDP1 block
O=C1c2ccccc2C(=O)N1CCOc1ccccc1	-31%	-12%	4	-6%	0%	.
C/C(=C(/CCO)SSCC1CCCO1)N(C=O)Cc1cnc(C)nc1N (configuration not stated)	-1%	21µM*	9	-3%	21µM*!	.
Cn1c(=O)c2c(nc(N3CCC(C(N)=O)CC3)n2CCSc2nc3ccccc3s2)n(C)c1=O	-15%	?	13	-47%	?	4%
COCCn1c(=O)[nH]c(=O)c2c1nc(-c1ccc(-c3ccc(Cl)cc3[N+](=O)[O-])o1)n2Cc1ccccc1	-9%	23µM*	39	?	16µM*	8%
CCOc1ccc(NC(=O)CN2C(=O)C3(SCC(=O)N3c3ccc(F)cc3)c3ccccc32)cc1 (configuration not stated)	-31%	?	.	-19%	23µM*	0%
CC(C)CNC(=O)COC(=O)CCC(=O)c1ccc(Cl)cc1	-1%	9%	18	-1%	-5%	-1%
CCCc1nn(C)c2c(=O)[nH]c(-c3cc(S(=O)(=O)N(CCO)CCO)ccc3OCC)nc12	-65%	5%	-15	3%	?	0%
COc1cc2c(cc1OC)CN(C(=O)c1cc(C3CC3)nn1-c1ccccc1)CC2	-29%	?	-55*	-23%	18µM*	7%
COc1cc(C(=O)Nc2ccc(N3CCN(C(=O)c4ccc(C)cc4)CC3)cc2)cc(OC)c1OC	-5%	15µM*	-26	1%	21µM*	0%
CCOc1ccc(S(=O)(=O)NC(C)(C)C)cc1-c1nc2c(C(C)(C)C)nn(C)c2c(=O)[nH]1	-53%	?	-98*	?	21µM*	1%
Cn1c(=O)c2c(nc(Br)n2C/C=N/NC(N)=S)n(C)c1=O	-15%	?	.	?	21µM*	6%
COc1cccc(CN2CCN(Cc3cc(OC)c(OC)cc3[N+](=O)[O-])CC2)c1	-4%	16µM*	7	1%	?	-9%
CCOc1ccc(N2CC(NC(=O)CCc3ccccc3)CC2=O)cc1 (configuration not stated)	-10%	-1%	.	-22%	4%	0%
CCc1ccccc1NC(=O)c1cc(S(=O)(=O)N2CCc3ccccc32)ccc1F	0%	10µM*	.	?	16µM*	5%
O=C1N=c2ccccc2=C1c1c(O)[nH]c2c(C(F)(F)F)cccc12	4%	26µM*	-1	-1%	21µM*	.
CN(c1ccc(OCC(=O)OCC(=O)Nc2ccc(F)cc2)cc1)S(=O)(=O)c1ccc(Cl)cc1	3%	-18%	26	-6%	0%	0%
CCC(C(=O)Nc1cccnc1)n1c(=O)[nH]c2ccccc2c1=O (configuration not stated)	5%	-1%	-1	8%	13%	2%
CCOC(=O)c1nc2sc(C)c(C)c2c(=O)[nH]1	-6%	-9%	7	0%	-15%	4%
COc1ccc(C(=O)CSc2nnc(CCc3ccccc3)n2-c2ccccc2)cc1	-2%	15µM*	-17	-27%	16µM*	7%
CCc1ccc(Nc2cc(C(=O)NCCCN3CCOCC3)c3ccccc3n2)cc1	7.1µM*	?	2	-5%	?	5%
COC(=O)\C(C(C)=O)=C(/C=C/C=C/N(C)C)N(C)C	-30%	-5%	14	-16%	-3%	22µM*
CCCC(=O)NC(c1ccc(OC)cc1)c1c(O)ccc2ccccc12 (configuration not stated)	-18%	23µM*	-58*	-18%	?	.

Compound activity (PubChem BioAssay)
